{"source": "PubChem BioAssay AID1347417", "about": "(National Center for Advancing Translational Sciences (NCATS), 2020)", "note": "The campaign covered roughly 120,000 compounds. About 5,300 (4.4%) were called active. About 22% were inconclusive and are not listed. This is one part of a sample in which actives are shown more often than they occur. A number with no mark means an inactive call. Calls follow the shape of the dose curve; as a rule, active = well fitted inhibition curve with a large enough effect; inconclusive = small, poorly fitted or top-dose-only effect; inactive = no such curve, though single readings can be large or run the other way. Potency is read from the fitted curve at half-maximal effect.", "data": [{"test": "qHTS Primary assay for Inhibitors of Plasmodium falciparum Dd2 growth in vitro; also: nearly all actives have a fitted effect of over 65% in size;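 as to activity, negative = inhibition: plate controls were DMSO vehicle for no effect and reference drug for full effect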", "settings": "P. falciparum Dd2 growth, SYBR Green, 72 h; series mostly up to 28.9 µM; activity, negative = inhibition: at the top concentration", "method_in_brief": "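Infected erythrocytes (Dd2, 0.3% parasitemia, 2.5% hematocrit final) are added to compound in RPMI-1640/Albumax II medium, grown 72 h at 37C in low oxygen, then lysed with saponin/Triton-X containing SYBR Green and read by fluorescence.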", "values": [{"smiles": "Cc1cccc(C(=O)N2CCC(Oc3ccc(-c4noc(C(C)C)n4)cc3)C2)c1", "note": "(stereo not drawn)", "activity, negative = inhibition": "27.3% [at 5.79 µM]"}, {"smiles": "Cn1c(C(=O)Nc2cccc(C(F)(F)F)c2)cc2c(=O)n3ccccc3nc21", "activity, negative = inhibition": "-9.41%"}, {"smiles": "COc1ccc(CN2C(=O)CO[C@H]3CN(C(=O)C4CC4)C[C@H]32)cc1", "activity, negative = inhibition": "18.4% [at 44.1 µM]"}, {"smiles": "COc1cccc(C(=O)N2C(C(=O)NC(C)C)COC23CCN(C(=O)c2cccc(F)c2)CC3)c1", "note": "(stereo not drawn)", "activity, negative = inhibition": "-18.1%"}, {"smiles": "CCOc1ccc(C(=O)N2CCC3(CC2)c2nccn2-c2ccccc2CN3C)cc1", "outcome": "inactive [at 5.79 µM]"}, {"smiles": "O=C(O)Cn1ccc2cc(OCCc3cccc(-c4cccnc4)c3)cnc21", "activity, negative = inhibition": "1.28% [at 44.1 µM]"}, {"smiles": "O=C1Nc2ccc(Br)cc2C(=O)N2CCN(C(=O)C3CCCCC3)C[C@H]12", "activity, negative = inhibition": "2.95% [at 44.1 µM]"}, {"smiles": "COCCn1nnnc1C1CC2(CCOCC2)C(=O)N1Cc1ccc(SC)cc1", "note": "(stereo not drawn)", "activity, negative = inhibition": "25.7%"}, {"smiles": "CC(C)=CCC1(CO)CCCN(Cc2ccccc2OCCO)C1", "note": "(stereo not drawn)", "Potency": "12.6 µM (active)"}, {"smiles": "O=C1CCC2(CCN(Cc3ccc4[nH]ccc4c3)CC2)CN1CCc1ccccc1", "Potency": "7.08 µM (active)"}, {"smiles": "C[C@@H](NC(=O)C[C@@H]1[C@H](O)CC[C@@H]2[C@](C)(CO)[C@H](O)CC[C@]21C)c1ccccc1", "activity, negative = inhibition": "17.5% [at 44.1 µM]"}, {"smiles": "COc1ccc(-c2cc(N3CCCC(NC(=O)c4ccsc4)C3)n[nH]2)cc1", "note": "(stereo not drawn)", "activity, negative = inhibition": "-8.18%"}, {"smiles": "COc1ccc(CCNC(=O)c2c3c(nc4ccccc24)C(=O)N(C2CCCCC2)C3)cc1OC", "activity, negative = inhibition": "23.2%"}, {"smiles": "CCCn1c2ccccc2c2cnn(CC(=O)N(CC)c3cc(C)ccc3C)c(=O)c21", "activity, negative = inhibition": "28.1%"}, {"smiles": "C[S+](=O)([O-])N1CC2(Cc3ccccc31)CN(C(=O)C1CC1)C2", "activity, negative = inhibition": "-4.62% [at 44.1 µM]"}, {"smiles": "CCCN(CCC)CCCNC(=O)Cn1ncc2c3ccccc3n(Cc3ccccc3)c2c1=O", "Potency": "5.01 µM (active)"}, {"smiles": "O=C1[C@H]2CN(Cc3ccccc3F)C[C@H]2C(=O)N1CCN1CCc2ccccc2C1", "Potency": "5.01 µM (active)"}, {"smiles": "Cc1ccc(CSc2oc(-c3cccs3)nc2S(=O)(=O)c2ccc(C)cc2)cc1", "activity, negative = inhibition": "8.49%"}, {"smiles": "CCOc1ccccc1C(=O)N1CCC(Oc2ncccc2C(=O)N(C)C)C1", "note": "(stereo not drawn)", "outcome": "inactive"}, {"smiles": "CCc1nc(-c2ccc(OC3CCN(C(=O)Cc4c[nH]c5ccccc45)C3)cc2)no1", "note": "(stereo not drawn)", "activity, negative = inhibition": "2.05% [at 5.79 µM]"}, {"smiles": "O=C(c1n[nH]c(=O)c2ccccc12)N1CC2CC(C1)[C@H]1CCCC(=O)N1C2", "note": "(stereo partly drawn)", "activity, negative = inhibition": "-6.17%"}, {"smiles": "CCN(CC)CCNC(=O)Cn1ncc2c3ccccc3n(Cc3ccccc3C)c2c1=O", "Potency": "10 µM (active)"}, {"smiles": "COc1cccc(OCc2nnc(C(=O)N3CCC[C@@H]3c3cccc(F)c3)n2-c2ccccc2)c1", "outcome": "inactive"}, {"smiles": "c1ccc2c(c1)CNC1(CCN(Cc3cccc4ccccc34)CC1)CO2", "Potency": "2 µM (active)"}, {"smiles": "CN(Cc1ccccc1)C[C@H]1CN2CC[C@H]1C[C@@H]2CNC(=O)Nc1ccsc1", "Potency": "10 µM (active)"}, {"smiles": "CN1C(=O)CC(C(=O)O)C12CCN(Cc1cccc(OC(F)F)c1)CC2", "note": "(stereo not drawn)", "activity, negative = inhibition": "18.1%"}, {"smiles": "Cn1ccnc1C(=O)N1CCC2(CC1)CN(c1ncccn1)CC2CO", "note": "(stereo not drawn)", "activity, negative = inhibition": "-6.56%"}, {"smiles": "Cc1ccccc1C(=O)NCc1nnc2ccc(-c3ccccc3)nn12", "activity, negative = inhibition": "-7.27%"}, {"smiles": "Cc1nc(CCNC(=O)C2CCCN(c3nc(-c4ccccc4)nc4c3CCC4)C2)n[nH]1", "note": "(stereo not drawn)", "activity, negative = inhibition": "-18.7%"}, {"smiles": "COc1ccc(C(=O)N2CCOC3(CCN(C(=O)c4c(C)noc4C)CC3)C2)cc1", "activity, negative = inhibition": "38.2%"}, {"smiles": "CC(C)C[C@@H]1N[C@H](C(=O)NC(C)C)Cc2c[nH]c3cccc1c23", "activity, negative = inhibition": "-0.792% [at 44.1 µM]"}, {"smiles": "O=C(N[C@@H]1CN(Cc2c(F)cccc2F)C[C@H]1CO)c1ccccc1", "activity, negative = inhibition": "-18.3%"}, {"smiles": "CCOC(=O)c1c(C)[nH]c(CCC(=O)Nc2ccc(OC)c(OC)c2)c1C", "activity, negative = inhibition": "-10.2%"}, {"smiles": "COc1cccc(CC(=O)N2CCC(c3nc(CCOc4ccc(F)cc4)no3)C2)c1", "note": "(stereo not drawn)", "outcome": "inactive"}, {"smiles": "O=C(CN1C(=O)COc2ccc(S(=O)(=O)N3CCOCC3)cc21)N1CCN(c2cccc(Cl)c2)CC1", "activity, negative = inhibition": "-25.6%"}, {"smiles": "C=C[C@H]1CN2CC[C@H]1C[C@@H]2CNCc1ccc(C(F)(F)F)cc1", "Potency": "2.24 µM (active)"}, {"smiles": "CCN(Cc1ccccc1)C(=O)CCS(=O)(=O)c1ccc2c(c1)oc(=O)n2C", "activity, negative = inhibition": "22.1%"}, {"smiles": "COc1cccc(CC(=O)N2CCN(c3cc(-c4cccs4)[nH]n3)CC2)c1", "outcome": "inactive"}, {"smiles": "COc1ccc(-c2cc([C@H]3CN4CC[C@H]3C[C@@H]4CNC(=O)c3ccccc3)n(C)n2)cc1OC", "Potency": "11.2 µM (active)"}, {"smiles": "CCCCNC(=O)C1CCCN(c2nnc(C)c3c(C)n(-c4ccc(Cl)cc4)nc23)C1", "note": "(stereo not drawn)", "activity, negative = inhibition": "-16%"}, {"smiles": "Cc1noc(C)c1[S+](=O)([O-])N1CCCCC12Cc1ccccc1NC2=O", "note": "(stereo not drawn)", "outcome": "inactive"}, {"smiles": "COc1nccnc1NC1CCN(C(=O)CCc2c(C)noc2C)CC1", "activity, negative = inhibition": "30.5% [at 5.79 µM]"}, {"smiles": "O=C(NC1CCNC1)C1CCN(c2nc(-c3ccccc3)nc3c2CCC3)CC1", "note": "(stereo not drawn)", "Potency": "7.08 µM (active)"}, {"smiles": "CCN(CC)C(=O)C(NC(=O)c1ccc(OC)cc1)C1CCN(C(=O)C(C)C)CC1", "note": "(stereo not drawn)", "activity, negative = inhibition": "-18.8%"}, {"smiles": "CC1=NOC2(CCN(Cc3c[nH]c4ccccc34)CC2)C1", "activity, negative = inhibition": "-4.88% [at 44.1 µM]"}, {"smiles": "CCNC(=O)N1C[C@@H]2OCC(=O)N(CCOC)[C@@H]2C1", "activity, negative = inhibition": "1.69% [at 44.1 µM]"}, {"smiles": "Fc1ccc(OCc2nc(C3CCNCC3)no2)cc1", "activity, negative = inhibition": "-14.3%"}, {"smiles": "CC[C@H]1CN2CC[C@H]1C[C@@H]2CNC(=O)c1ccc(N(C)C)cc1", "activity, negative = inhibition": "-23.9% [at 44.1 µM]"}, {"smiles": "Clc1ccc(CN2CCC3(CC2)CC(c2ccccc2)=NO3)cc1", "activity, negative = inhibition": "-16.7%"}, {"smiles": "O=C(NCc1cnn(Cc2ccccc2)c1)c1ccc2oc(-c3cccc(F)c3)nc2c1", "activity, negative = inhibition": "-17.9%"}, {"smiles": "COCCCNC(=O)c1cc(C2CC2)nc2onc(C3CCCN3)c12", "note": "(stereo not drawn)", "activity, negative = inhibition": "-11.5%"}, {"smiles": "Cc1ccc(Nc2nc3ccccc3nc2-n2nc(C)cc2C)c(Cl)c1", "activity, negative = inhibition": "34.1%"}, {"smiles": "Cc1cc(=O)[nH]c(NCCNC(=O)c2cc(-c3cccn3C)n[nH]2)n1", "activity, negative = inhibition": "0.81%"}]}]}
